# Measurements: the supplement of paper PMC3334620
# Whole data set: some 33,000 sequences, median “E-score (-0.5 to 0.5)” near -0.056, cut for the highest 2% near 0.38. Shown is part of a subset that was picked to be rich in the highest values.
# Biological target: Stb4 (UniProt P50104)
# Assay: PBM E-score (8-mer binding enrichment) (E-score (-0.5 to 0.5)); higher = stronger / more preferred TF binding
# Conditions: protein concentration: 200 nM; construct: GST-DNA-binding domain
# How it was run: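 Bound GST-tagged yeast transcription factors, applied at about 100-200 nM to double-stranded universal all-10-mer Agilent arrays, were detected with fluorescent anti-GST. Scans were normalised with masliner. A modified Wilcoxon-Mann-Whitney statistic, the E-score, was assigned to each ungapped eight-base word pooled with its reverse complement by the Universal PBM Analysis Suite.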
# UniProt P50104, sequence (P50104 whole entry): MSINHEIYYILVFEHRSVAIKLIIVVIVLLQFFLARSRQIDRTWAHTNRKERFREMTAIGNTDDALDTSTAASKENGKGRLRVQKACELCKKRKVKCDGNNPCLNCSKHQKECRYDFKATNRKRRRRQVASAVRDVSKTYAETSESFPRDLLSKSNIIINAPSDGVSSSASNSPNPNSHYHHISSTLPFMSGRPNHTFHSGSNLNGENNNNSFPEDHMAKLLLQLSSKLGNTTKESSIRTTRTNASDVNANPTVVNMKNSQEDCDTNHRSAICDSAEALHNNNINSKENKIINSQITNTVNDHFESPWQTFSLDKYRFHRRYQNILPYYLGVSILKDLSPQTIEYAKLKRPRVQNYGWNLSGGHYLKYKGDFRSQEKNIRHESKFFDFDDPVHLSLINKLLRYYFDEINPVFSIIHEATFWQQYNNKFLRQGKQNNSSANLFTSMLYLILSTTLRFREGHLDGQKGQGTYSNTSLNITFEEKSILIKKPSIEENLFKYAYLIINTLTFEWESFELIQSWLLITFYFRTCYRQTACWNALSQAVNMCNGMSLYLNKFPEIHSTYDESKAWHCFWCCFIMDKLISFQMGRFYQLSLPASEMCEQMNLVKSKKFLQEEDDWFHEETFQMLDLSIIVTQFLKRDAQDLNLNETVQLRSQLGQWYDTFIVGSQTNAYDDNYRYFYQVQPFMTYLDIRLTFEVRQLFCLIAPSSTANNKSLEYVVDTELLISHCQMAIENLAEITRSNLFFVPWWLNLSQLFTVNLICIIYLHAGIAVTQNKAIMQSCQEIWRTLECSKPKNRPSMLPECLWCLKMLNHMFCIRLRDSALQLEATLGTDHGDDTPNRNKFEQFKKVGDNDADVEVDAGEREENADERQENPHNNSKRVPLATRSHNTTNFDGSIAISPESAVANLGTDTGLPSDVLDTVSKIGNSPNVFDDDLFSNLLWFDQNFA
row,Sequence,PBM E-score
1,ACAGTCAG,-0.0929
2,CGGTCTGC,-0.0321
3,ATCGGGAA,0.412
4,CTCGGCAC,0.451
5,CATCTCGC,-0.0526
6,CGGTGCTA,0.103
7,GATCGGCA,0.349
8,AAACCCGT,-0.00663
9,CGCCGGAA,0.392
10,CTGAGGTC,-0.243
11,ATAGCGGG,0.0172
12,ACTTTGGC,0.123
13,ACGATTCC,0.06
14,CATCCCGA,0.401
15,CTTTCCAC,0.0376
16,GTCCGAAA,0.337
17,TACGAGGA,-0.193
18,TATTCGGA,0.426
19,ATCATCCA,-0.121
20,TCTCCGCA,0.147
21,TATGACGA,-0.111
22,AGTTTCGC,0.0157
23,GGGGTAAC,-0.122
24,GCCGAAAC,0.397
25,ATTCCGTA,0.265

row,Sequence,PBM E-score
1,CTGCCAAC,-0.1
2,GCTCGGTA,0.416
3,ACCAAGGA,0.00373
4,GAGTCGCA,-0.21
5,ACATCCAG,-0.261
6,GCCCGAGA,0.352
7,CTCACTTC,-0.141
8,AAGTTCGA,0.0503
9,AGATAGTG,-0.0913
10,GACCCGAC,0.384
11,CCGCCGAA,0.4
12,ACATCCCA,-0.0846
13,GAATCCAC,-0.134
14,CGCTCGCA,0.104
15,GGGATAAC,0.0907
16,AATTCGTA,0.0882
17,GTTATCCA,0.0169
18,ACGGGACA,0.276
19,ACTAGCAG,-0.298
20,ATTAACAC,0.00046
21,GAGGTTCA,0.012
22,CACTTCCG,0.397
23,CTATCCGA,0.469
24,AGGTCGGA,0.345
25,GAGTCAAC,0.0604

row,Sequence,PBM E-score
1,AATCCCGA,0.431
2,AGATCGGG,0.28
3,ACTCGAGG,-0.152
4,GGATTCCA,0.13
5,ATGGGACA,-0.0554
6,GCCCGAGC,0.316
7,TGAGAGCA,-0.178
8,AGTCCGGC,0.0945
9,TCGAAGAA,-0.122
10,ACCCCGAC,0.248
11,ACCTGGTG,-0.0216
12,ATGCCTTC,-0.0568
13,AGAGCAAC,-0.287
14,ATATCCAA,0.0444
15,GATCCAAA,-0.0151
16,GGGAACTA,0.183
17,AGGAATTA,0.0103
18,CACCCAAA,-0.0471
19,AATCGGTA,0.205
20,TGGAACAA,-0.2
21,TGCGAGAA,-0.132
22,ACCCGAGA,0.472
23,TGATCGAA,-0.125
24,ATCCGGTG,0.397
25,CACGAAAA,-0.0798

row,Sequence,PBM E-score
1,CAATTTAC,-0.00625
2,ATGCCGAC,0.333
3,GCCGGAAA,0.401
4,ATCATCCC,0.052
5,GCGTCGAA,-0.0895
6,CCGAATCG,0.405
7,CGGATCAC,0.397
8,AGACTGAG,-0.107
9,GCATCTCA,-0.222
10,AGATCCGA,0.477
11,CGGGGCCA,0.22
12,AGTGCCGG,0.301
13,CCTCTTTA,-0.157
14,GATCCGTA,0.351
15,CTCGGGCA,0.325
16,GTCGAACA,-0.044
17,CGGAACCC,0.359
18,AGCTCGGG,0.443
19,CCTGGCGA,-0.204
20,ACCTTCCG,0.4
21,ATCTATGG,-0.184
22,CCCCATCA,-0.137
23,GATTATCA,0.0201
24,ACGACGGA,0.22
25,CTGTCGGA,0.353

row,Sequence,PBM E-score
1,GAACAGGA,-0.0169
2,ATCTTGTA,-0.0999
3,ACTCCGGA,0.411
4,AACGATAT,-0.0769
5,AATGCAGC,-0.19
6,ACTCGGAA,0.47
7,CCCGAAAC,0.339
8,AGTGTGAT,-0.0318
9,AATCCGAG,0.407
10,AACAAGAG,-0.186
11,ATCCCGGC,0.323
12,GGTCCGGA,0.34
13,AAGTTCCT,-0.00611
14,CCCCGACG,0.277
15,TACTCGAA,-0.25
16,ATCCCGAT,0.342
17,CCTCTTAC,-0.274
18,CACGGATC,0.35
19,AACTCCGA,0.412
20,ACCGAGCT,0.365
21,CGAGAGTC,0.0872
22,TCCGCCAA,0.233
23,CGTTCGGC,0.368
24,ATGATCCC,0.157
25,CCCGAATA,0.397

row,Sequence,PBM E-score
1,CAAAATAC,-0.00837
2,GTCGGTAA,0.333
3,ACTAGAAC,0.0472
4,ATACCAGC,-0.121
5,ACTTCGGG,0.407
6,ATCCGAAC,0.475
7,AACACCCG,0.4
8,ACTAAGCG,-0.0604
9,GCCGACCA,0.207
10,TCTGCAAA,-0.122
11,GACGAGAA,-0.169
12,CGGGCCCG,0.419
13,GGTCCGAC,0.292
14,TCGAGCAA,-0.141
15,CACGGAAA,0.352
16,ACGCTACC,0.00891
17,AAAAACCT,0.0896
18,TCGAGCCA,-0.204
19,GGTCGGTA,0.223
20,ACCCGGGT,0.41
21,CTGCAGTA,-0.353
22,AACGGAAT,0.315
23,ACACCGTG,0.106
24,ACCGGAAA,0.384
25,CACTCGGC,0.402

row,Sequence,PBM E-score
1,GTACATCA,-0.00531
2,ACGGATAG,0.381
3,CCATAGCC,0.0889
4,GCATCGGA,0.359
5,GGGCGGAA,0.308
6,GTCAGGAC,-0.21
7,ACCGCGTG,0.053
8,CCGACCTA,0.296
9,GTCGAAAC,-0.0645
10,CGGATCCC,0.38
11,GGGTCGAC,0.0843
12,CGCGGCGC,0.106
13,GAGACGCA,0.0275
14,ACGTCCCT,-0.32
15,AATTCTTA,-0.0318
16,GAAGAGTC,-0.0545
17,CCCGCATC,0.101
18,ATACTAAT,-0.00279
19,CCGAGCAC,0.413
20,ATATCCTA,-0.0944
21,GACCGCGA,0.0256
22,CAGGAAAG,-0.2
